# Test results taken from PubChem BioAssay (Tox21).
# Records with an inconclusive call do not appear. A call without a number means that no potency is given here. A number with no mark means an inactive call. Activity calls are given as the source filed them. Calls follow the shape of the full dose curve.
# Target: D(2) dopamine receptor (Homo sapiens) (UniProt P14416)
# Test: Dopamine D2 receptor (DRD2) small molecule agonists, cell-based qHTS assay (AID 1963594); also: nearly all actives have a fitted effect of over 35% in size
# Details: HEK293-DRD2 cAMP HTRF, agonist mode, 30 min; series mostly up to 92.4 µM; activation: at the top concentration
# Text: National Center for Advancing Translational Sciences [NCATS]
# Division of Preclinical Innovation [DPI]
# U.S. Environmental Protection Agency [EPA]
# National Institutes of Environmental Health Sciences [NIEHS]
# National Toxicology Program [NTP]
# U.S. Food and Drug Administration [FDA]
# DRD2 is the D2 subtype of the dopamine receptor, which is coupled to Gi subtype of G protein-coupled receptor. This G protein-coupled receptor inhibits adenylyl cyclase activity. The DRD2-HEK293 cell line stably expressing D2 dopamine receptor can be used for screening agonists and antagonists of interactions between D2 and its ligands. The Hek293-DRD2 cAMP assay is based on HTRF technology. It measures changes of cAMP accumulation in response to Gi coupled GPCR activation or inhibition.
# Tox21 Assay Protocol Summary:
# DRD2-Hek293 cells were dispensed at 600 cells/3uL/well in 1536-well white plates using a Multidrop Dispenser. After the assay plates were incubated at a 37 C/5% CO2 incubator for 24 h, 1 uL of Ro20-1724 at final concentration of 0.1 mM was transferred to the assay plate by a Flying Reagent Dispenser. Following Ro20-1724 addition, 23 nL of compound dissolved in DMSO, positive controls or DMSO only was added to the assay plates via Wako pintool station. The assay plates were incubated at room temperature for 10 min. Next, 1 uL of NKH477 at 200nM was added into the plates. After the assay plates were incubated at room temperature for an additional 30 min, 2.5 ul/well of cAMP-d2 and 2.5 ul/well of anti-cAMP-cryptate were added respectively into the assay plates using a Flying Reagent Dispenser. The plates were incubated at room temperature for 1 h. The fluorescence intensity in the plates was measured at 340 nm excitation and 665 & 620 nm emission by an Envision plate reader.
# Chain of D(2) dopamine receptor (Homo sapiens) (P14416 whole entry, looked up): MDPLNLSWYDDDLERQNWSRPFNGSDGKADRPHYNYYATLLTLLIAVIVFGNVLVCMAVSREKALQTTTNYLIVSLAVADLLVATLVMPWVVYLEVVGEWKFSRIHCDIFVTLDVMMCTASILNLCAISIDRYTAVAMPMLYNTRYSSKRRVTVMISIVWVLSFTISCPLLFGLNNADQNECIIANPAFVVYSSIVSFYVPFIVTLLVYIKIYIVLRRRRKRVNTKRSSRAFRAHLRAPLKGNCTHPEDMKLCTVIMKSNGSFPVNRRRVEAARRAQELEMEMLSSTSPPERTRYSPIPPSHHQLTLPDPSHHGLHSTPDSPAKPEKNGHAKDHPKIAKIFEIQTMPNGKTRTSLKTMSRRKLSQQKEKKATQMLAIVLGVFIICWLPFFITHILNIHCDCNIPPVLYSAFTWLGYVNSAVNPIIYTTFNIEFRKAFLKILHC
SMILES,activation,Potency
N#Cc1cccnc1,-0.295%,–
CCCCOCCOC(C)=O,–,inactive
Nc1ccccc1Cl,-3.63%,–
O=C(O)COc1cc(Cl)c(Cl)cc1Cl,–,inactive
OC[P+](CO)(CO)CO,-1.33%,–
CCOS(=O)(=O)OCC,1.37%,–
CNC(=O)Oc1cccc2ccccc12,–,inactive
O=C(CCN1CC1)OCC(CO)(COC(=O)CCN1CC1)COC(=O)CCN1CC1,-8.86%,–
CCCSC(=O)Cl,0.431%,–
Cc1ncc(CNC(=O)N(CCCl)N=O)c(N)n1,0.957% [at 42.5 µM],–
c1ccc(N=Nc2ccccc2)cc1,–,inactive
Brc1c(Br)c(Br)c(Br)c(Br)c1Br,-0.47% [at 8.39 µM],–
COC(=O)Nc1cccc(OC(=O)Nc2cccc(C)c2)c1,–,inactive
CN1CSC(=S)N(C)C1,–,inactive
COP(=S)(OC)Oc1cc(Cl)c(Cl)cc1Cl,10.7%,–
O=[N+]([O-])/N=C1\NCCN1Cc1ccc(Cl)nc1,–,inactive
Clc1ccc(COC(Cn2ccnc2)c2ccc(Cl)cc2Cl)cc1 (stereo not given),–,inactive
O=C(O)C(Cl)Br (stereo not given),-2.71%,–
Nc1ccc(N)cc1,–,inactive
CCCC[N+]1(C)CCCC1,–,inactive

SMILES,activation,Potency
CCOc1ccc(N)cc1,–,inactive
c1ccc2c(c1)-c1cccc3cccc-2c13,–,inactive
CCOC(=O)c1cncn1C(C)c1ccccc1 (stereo not given),4.15% [at 42.5 µM],–
Cn1c(-c2ccccc2)cc(-c2ccccc2)[n+]1C,–,inactive
Cc1cccc(C#N)c1,0.0669%,–
CN(C)C(=O)Cl,–,inactive
Clc1nc(Cl)nc(Nc2ccccc2Cl)n1,13.2%,–
CCCCCCCCCCCCOS(=O)(=O)O,–,inactive
Nc1ccccc1C(=O)OCC(O)CO (stereo not given),-6.87% [at 42.5 µM],–
O=C1C(Cl)=C(Cl)C(=O)c2ccccc21,2.38%,–
C=CC(=O)OCC(CC)CCCC (stereo not given),–,inactive
O=P1(NCCCl)OCCCN1CCCl (stereo not given),–,inactive
CCCCCCI,-0.408%,–
CC(C)(Cl)Cl,–,inactive
N[C@@H](Cc1ccc(N(CCCl)CCCl)cc1)C(=O)O,–,inactive
CCCCCON=O,2.7%,–
CCOC(=O)CP(=O)(OCC)OCC,2.93%,–
CCCCCCCCCCCCCC[P+](CCCCCC)(CCCCCC)CCCCCC,–,inactive
[O-][Cl+2]([O-])O,–,inactive
FC(Cl)(Cl)Cl,-2.65%,–
